An excerpt weighted towards active compounds, which were near 2.5% of everything screened.
Efflux pump inh: inhibitors of Candida antifungal efflux pumps expressed in yeast. inhibition, % at 10 µM. S. cerevisiae Candida pump triplex, Nile Red efflux. 0.44% of 330,000 active;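 active = plate passing quality check with inhibition over a set limit, or well fluorescence over plate mean plus 4 SD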;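 also: Nile Red retained in pooled yeast measured as flow cytometry median fluorescence; 0% = buffer negative control and 100% = Enniatin B positive control; higher means more Nile Red kept so more efflux inhibition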
ATG4B inh: inhibitors of human ATG4B cysteine protease; ATG4B cleavage of LC3-PLA2, NBD-HPC fluorescence, 1 h; inhibition, % at 8.33 µM; 0.51% of 340,000 active; AID 504462; in the data active = inhibition above about 40%
Target sequence (Q9Y4P1 whole entry, looked up): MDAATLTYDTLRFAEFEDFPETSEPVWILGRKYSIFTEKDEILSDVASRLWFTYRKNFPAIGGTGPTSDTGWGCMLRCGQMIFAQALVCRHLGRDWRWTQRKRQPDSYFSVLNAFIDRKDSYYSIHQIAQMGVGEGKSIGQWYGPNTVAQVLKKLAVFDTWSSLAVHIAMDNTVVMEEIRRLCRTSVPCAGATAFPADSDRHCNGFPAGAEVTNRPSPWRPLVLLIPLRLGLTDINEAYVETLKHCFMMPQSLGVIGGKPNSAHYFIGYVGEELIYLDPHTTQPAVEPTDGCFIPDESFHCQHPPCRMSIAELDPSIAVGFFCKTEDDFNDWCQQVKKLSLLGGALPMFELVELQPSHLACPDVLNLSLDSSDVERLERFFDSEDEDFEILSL
SUMO Mot1 rescue: inhibitors of SUMOylation pathway: yeast Mot1-301 growth rescue; S. cerevisiae Mot1-301 growth rescue, ATP luminescence, 38.5C; percent above DMSO median, 100 means doubled; growth rescue, % at 18.8 µM; 1% of 320,000 active; AID 2716;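 active = every valid replicate shows activation above 250% relative to neutral control wells; inactive = the rest, any valid replicate at or below 250%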;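 also: OY570 slx delta 5 strain wells were the positive control but not used for scaling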
AI-2 QS modul: modulates the Vibrio harveyi AI-2 quorum sensing system; AID 2094; Vibrio harveyi JMH597 AI-2 luminescence/OD600 ratio, 9 h; hits give low values; strain lacks LuxN and CqsS sensors; 0 = neutral-control median; activity change, % at 7.5 µM; 0.4% of 300,000 active; in the data active = activity change below about -75%, passing the limit was not always enough; inconclusive = no clear call, values can overlap the other calls;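 also: luminescence divided by OD600 gain over 9 h not by final OD600 alone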
V-ATPase pHluor: regulators of yeast V-ATPase proton transport. 0.37% of 350,000 active. AID 504577. S. cerevisiae, pHLuorin cytosolic pH fluorescence. response, % at 10 µM; in the data active = response mostly above about 7.3%, no sharp cut-off; inactive = mostly below about 5.4%; also: actives read high
JMH597 growth rt: retest: inhibitors of Vibrio harveyi JMH597 growth; OD600 absorbance, 9 h; lacks LuxN and CqsS sensors; shares compounds with AI-2 QS modul; 1% of 750 active; growth inhibition, % at 7.5 µM;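 active = every replicate shows growth inhibition above 50%; inconclusive = at least half, but not all, replicates pass that cutoff; inactive = fewer than half of replicates pass it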
BB721 lum counter: retest counter-screen: luminescence loss in constitutive-on quorum sensing strain BB721; shares compounds with AI-2 QS modul; Vibrio harveyi BB721 luminescence, 9 h; inhibition, % at 7.5 µM; 95% of 750 active; AID 2727;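 active = inhibition above about 80% in every replicate, not just on average, limit read from the data; inconclusive = at least half of replicates past the limit, but not all; inactive = fewer than half of replicates past the limit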
BB721 growth rt: retest: inhibitors of Vibrio harveyi BB721 growth. shares compounds with AI-2 QS modul. OD600 absorbance, 9 h. growth inhibition, % at 7.5 µM. 3% of 750 active. AID 2728;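 active = every replicate shows growth inhibition above 50%; inconclusive = at least half but not all replicates above 50% inhibition; inactive = under half of replicates above 50% inhibition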
JMH597 AI-2 mod: Vibrio harveyi AI-2 signaling luminescence modulation – JMH597 strain, confirmation | shares compounds with AI-2 QS modul | Vibrio harveyi JMH597 AI-2 quorum sensing luminescence, 9 h; luxN and CqsS knockout, AI-2 only | inhibition, % at 7.5 µM | 97% of 750 active | AID 2736;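 active = every replicate shows more than 75% inhibition of signal versus neutral control wells; inconclusive = half to three quarters of replicates exceed 75% inhibition; inactive = fewer than half of replicates exceed 75% inhibition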
* hit, by the source's call; ? = inconclusive; . = not tested or not shown.

SMILES	Efflux pump inh	ATG4B inh	SUMO Mot1 rescue	AI-2 QS modul	V-ATPase pHluor	JMH597 growth rt	BB721 lum counter	BB721 growth rt	JMH597 AI-2 mod
CN(C)S(=O)(=O)c1ccc(NC(=O)COC(=O)c2ccccn2)cc1	0	7	21	-87*	1	-10	96*	5	97*
COc1ccc(C(=O)Sc2ccc(C)cc2)cc1OC	0	-6	.	0	-1	.	.	.	.
COc1ccc(-c2cc(COc3ccccc3)on2)cc1	0	-5	37	-89*	2	13	97*	-17	98*
CC1S/C(=N/N=C/c2ccco2)N(Cc2ccc(F)cc2)C1=O (stereo not given)	0	9	-3	-8	-1	.	.	.	.
CCCCC[C@@H](/C=C/C1C(=O)C=C[C@H]1C/C=C\CCCC(=O)OC)OC(C)=O (stereo not given in full)	.	-8	.	.	-3	.	.	.	.
O=C(/C=C/c1ccccc1)NCc1ccc2c(c1)OCO2	0	-9	-5	-94*	-4	-2	98*	2	98*
C[C@@H](O)CC(=O)O	0	5	14	.	-1	.	.	.	.
CN(C)S(=O)(=O)c1ccc(C(=O)OCn2nnc3ccccc3c2=O)cc1	0	-13	163	-89*	-2	28	96*	37	97*
COc1ccc(OC)c(/C=C/C(=O)N(C)CC(=O)Nc2ccc(N3CCOCC3)cc2)c1	0	6	62	.	-3	.	.	.	.
Cc1ccc(CNc2oc(-c3cccs3)nc2C#N)cc1	0	-6	-3	-94*	-1	30	97*	?	98*
O=C(NC(=S)Nc1ccc(O)cc1)c1cncc(Br)c1	0	-14	12	23	-3	.	.	.	.
O=C(Cc1ccc(Cl)cc1)Nc1ccc(S(=O)(=O)Nc2ncccn2)cc1	0	-3	17	-92*	-1	17	98*	28	99*
CCOC(=O)c1c(C)c(C(=O)NCc2cccs2)c(C)n1CC	1	-1	343	1	-1	.	.	.	.
O=C(NCCN1C(=O)S/C(=C\c2ccc(F)cc2)C1=O)c1cccc(S(=O)(=O)N2CCOCC2)c1	2	-11	24	-1	0	.	.	.	.
Cc1cc(C(=O)Nn2cnc3ccccc3c2=O)ccc1[N+](=O)[O-]	0	-2	5	-86*	-2	24	95*	11	97*
Cc1nnc(NC(=O)CCN2C(=O)C3CC=CCC3C2=O)s1 (stereo not given)	.	.	.	.	-1	.	.	.	.
CCOc1ccc(C(=O)N2CCCC(c3nc(-c4cccs4)no3)C2)cc1 (stereo not given)	0	-1	30	16	-7	.	.	.	.
Cc1ccc(CSc2nnc(-c3ccccn3)n2N)cc1	0	-1	-6	?	-1	0	91*	-21	95*
Cc1ccc(C2(C)NC(=O)N(CC(=O)NC(=O)NCCC(C)C)C2=O)cc1 (stereo not given)	0	-11	48	-85*	4	-14	90*	-38	95*
Cc1ccc(NC(=O)CN2C(=O)NC(C)(c3ccc(Cl)cc3)C2=O)cc1 (stereo not given)	0	-2	-6	-88*	4	0	89*	9	94*
O=C(/C=C/c1cccs1)NCc1ccc2c(c1)OCO2	-1	0	43	-90*	0	-14	95*	-10	95*
Nc1nnc(CC(=O)Nc2ccccc2)s1	0	-6	5	9	0	.	.	.	.
O=C(Cn1c(=O)sc2ccccc21)Nc1ccc(S(=O)(=O)N2CCCCC2)cc1	0	3	-12	-90*	3	44	96*	28	99*
Cc1cc(C(=O)OCC(=O)Nc2cccc(S(N)(=O)=O)c2)c(C)o1	0	-5	4	.	-1	.	.	.	.
O=C(Nc1ccccc1F)C1CC1c1ccccc1 (stereo not given)	0	9	9	-84*	-1	2	92*	-27	93*
SMILES	Efflux pump inh	ATG4B inh	SUMO Mot1 rescue	AI-2 QS modul	V-ATPase pHluor	JMH597 growth rt	BB721 lum counter	BB721 growth rt	JMH597 AI-2 mod
CN(CC(=O)NC1CCCCC1)S(=O)(=O)c1ccc2c(c1)c(=O)n(C)c(=O)n2C	0	2	51	4	7	.	.	.	.
COc1ccc(/C=N/NC(=O)c2[nH]ncc2Br)c(OC)c1	0	1	-5	28	5	.	.	.	.
O=C(Nc1cccc(C(=O)O)c1)/C(=C\c1ccc2c(c1)OCO2)NC(=O)c1ccccc1Cl	0	-7	136	52	-2	.	.	.	.
Fc1ccc(OCc2cc(-c3ccccc3)no2)cc1	0	8	38	-95*	6	31	98*	33	98*
COc1cc(C2OC(=O)c3ccccc3S2)cc(OC)c1OC (stereo not given)	0	1	14	22	0	.	.	.	.
O=C(COC(=O)/C=C/c1ccccc1Cl)NC(=O)NCc1ccccc1	0	1	48	.	3	.	.	.	.
Cc1nnc(N2CCC(C(=O)N3CCCCC3)CC2)c2nn(-c3ccc(Cl)cc3)c(C)c12	0	53*	3	25	-7	.	.	.	.
COc1ccc(/C=N/Nc2ccc(C(=O)O)cc2)c(OC)c1OC	-2	-8	5	-92*	-3	0	95*	-7	96*
Cc1ccccc1OCC(=O)Nc1nc2ccccc2[nH]1	0	9	-7	-2	10	.	.	.	.
CCc1ccc(OCC(=O)Nc2ccncc2)c(Br)c1	0	1	82	-81*	3	30	?	-22	100*
Cc1cc(NC(=O)Cn2c(C)nc3ccccc3c2=O)ccc1Br	0	-4	4	-87*	2	5	99*	-18	99*
CCOc1cccc2c1OC1(C)CC2NC(=O)N1c1cccc(C(=O)NCc2ccccn2)c1 (stereo not given)	0	5	253	-95*	1	6	-6	0	6
O=C(CN1C(=O)c2ccccc2C1=O)Nc1ccc(S(=O)(=O)NCC2CCCO2)cc1 (stereo not given)	0	-2	-22	-91*	0	-9	96*	-32	97*
O=C(COC(=O)Cc1ccccc1F)NNC(=O)c1ccc([N+](=O)[O-])cc1	0	-5	-1	40	4	.	.	.	.
COC(=O)/C(=C1/Oc2cc(C)oc(=O)c2S1)C(F)(F)F	0	1	58	?	4	40	91*	63*	93*
CC1CCC(NC(=O)c2ccc(NC(=O)c3ccc(=O)[nH]c3)cc2)CC1 (stereo not given)	0	.	-1	2	.	.	.	.	.
OCC#CCSc1nnc(-c2ccncc2)o1	0	2	-19	24	7	.	.	.	.
N#Cc1nc(-c2ccc(F)cc2)oc1NCc1ccccc1	0	-1	0	-96*	-1	20	95*	15	97*
O/N=C/Cc1[nH]c2ccccc2c1-c1ccccc1	0	1	-1	-96*	-7	29	95*	-97	99*
CC(C)(C)c1ccc(/C=C/C(=O)N2CCCCC2)cc1	.	4	252	-86*	4	12	94*	13	97*
